Laboratory results as given in PubChem BioAssay AID449762 (Southern Research Specialized Biocontainment Screening …, 2010).
Where “and” joins values, the source holds several entries; their conditions need not be identical. Identical values can stand only once. About 1,900 (0.58%) of roughly 330,000 compounds were called active. Not shown: some 4% with an inconclusive outcome. A selection follows. Measured potencies and affinities stand elsewhere. Unmarked numbers belong to inactive results. Cut-off read from the data, not from the text of the source: inconclusive = inhibition above about 70% without an active follow-up result; inactive = below that.

Assay: M. tuberculosis growth inhibition, HTS (AID 449762);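 note: bacterial growth assessed after seven days of incubation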
Conditions: M. tuberculosis H37Rv growth inhibition, 7H9 media; at 25 µM; hits give high values

Row | SMILES | inhibition
1 | CCOC(=O)CSc1nnc(COc2ccc3ccccc3c2)o1 | 6.46%
2 | COC(=O)CSc1nnc(COc2ccc3ccccc3c2)o1 | -6.41%
3 | COc1ccc(N2CCN(C(=O)CCS(=O)(=O)c3ccc4c(c3)NC(=O)C(C)S4)CC2)cc1 (stereo not drawn) | 6.18%
4 | Cc1ccc(C(=O)Oc2ccc(Br)cc2C(=S)N2CCOCC2)cc1 | 11.3%
5 | O=Cc1c(NCc2ccc(Cl)cc2)c2ccccc2[nH]c1=O | 2.94%
6 | CCCN(CC(=O)Nc1ccccc1OC)C(=O)CCC(=O)c1ccc(OCC)cc1 | 3.5%
7 | CCc1ccc(CNC(=O)C2Cc3cc(S(=O)(=O)N4CCCC4)ccc3N2C(C)=O)cc1 (stereo not drawn) | -2.81%
8 | CSc1ccc(CNC(=O)C2Cc3cc(S(=O)(=O)N4CCCC4)ccc3N2C(C)=O)cc1 (stereo not drawn) | 2.84%
9 | C=CCN(CC=C)C(=O)C[n+]1ccc(C(N)=O)cc1 | 6.91%
10 | COCCN1C(=O)C(=O)/C(=C(/O)c2ccc(S(=O)(=O)N3CCCCC3)cc2)C1c1ccc(O)c(OC)c1 (stereo not drawn) | -2.3%
11 | CN(c1ccccc1)S(=O)(=O)c1cccc(NC(=O)CSc2nnc(N)s2)c1 | 3.34%
12 | O=C1Nc2ccc(Br)cc2/C1=C/c1ccc(C(=O)O)cc1 | 0.13%
13 | O=C(CC1(O)C(=O)Nc2ccc(Br)cc21)c1ccc2c(c1)OCO2 (stereo not drawn) | -6.14%
14 | CC(C)C(=O)Nc1c2c(nn1-c1ccc([N+](=O)[O-])cc1)CS(=O)(=O)C2 | 3.07%
15 | Cc1ccc(F)cc1NC(=O)c1c(-c2ccccc2)noc1C | -8.46%
16 | CCOc1ccc(C(=O)Nc2ccc3nc(N4CCN(CC)CC4)cc(C)c3c2)cc1 | 43.7%
17 | CCOc1[nH]n(-c2ccccc2)c(=O)c1C=Nc1ccc(C)cc1 | 9.52%
18 | CCOc1[nH]n(-c2ccccc2)c(=O)c1C=Nc1ccccc1 | 19%
19 | Cc1ccccc1-n1c(-c2ccc([N+](=O)[O-])cc2)nc2ccccc2c1=O | 2.55%
20 | COc1ccc(NC(C)=O)c(C)c1 | -2.52%
21 | c1ccc(-c2nc(-c3ccncc3)n[nH]2)nc1 | -0.34%
22 | c1ccc(-c2n[nH]c(-c3ccccn3)n2)nc1 | -3.4% and -2.35%
23 | O=C(NCc1ccccc1F)c1cc(=O)[nH]c2ccccc12 | 1.18%
24 | Cc1ccc2nsnc2c1S(=O)(=O)N1CCOCC1 | -4.54%

Row | SMILES | inhibition
25 | COc1ccc(CCNC(=O)c2ccc(CNS(=O)(=O)c3cc(C)ccc3C)cc2)cc1OC | -3.98%
26 | Cc1c(NS(=O)(=O)c2ccc(Br)cc2)c(=O)n(-c2ccccc2)n1C | 0.05%
27 | O=S(=O)(Nc1ccccn1)c1ccc(Br)cc1 | 10.2%
28 | O=C(c1cc(F)ccc1F)C1CCCN(CCCc2ccccc2)C1 (stereo not drawn) | 10.3%
29 | CC(CCc1ccccc1)NC(=O)COC(=O)C1CCC(C(C)(C)C)CC1 (stereo not drawn) | 6.62%
30 | CN1CCc2c(OCC(=O)N3CCC(Cc4ccccc4)CC3)cccc2C1=O | 5.02%
31 | Cc1cc(NC(=O)c2cccs2)n(-c2nc3ccccc3[nH]2)n1 | 57.9%
32 | Cc1cc(NC(=O)c2ccc(C)s2)n(-c2nc3ccccc3[nH]2)n1 | 56.9%
33 | CCn1nnnc1SCC(=O)N1CCCCC1 | 0.5%
34 | O=C1NC(=Nc2ccccc2)SC1Cc1ccccc1 (stereo not drawn) | -10.5%
35 | O=C1N/C(=N/N=C/c2ccc(O)cc2)SC1Cc1ccccc1 (stereo not drawn) | -5.03%
36 | CCC(Sc1nc2ccc(N)cc2s1)C(=O)Nc1nccs1 (stereo not drawn) | 61%
37 | C[n+]1cnn2c1SCC1(COC1)C2 | 3.72%
38 | O=C(CNC(=O)c1ccc(Cl)cc1)c1ccccc1 | -1.27%
39 | O=C(CNC(=O)c1ccc(F)cc1)c1ccc(Cl)cc1 | 6.46%
40 | C=C(C)Cn1c(C)cc(C)c(S(=O)(=O)c2cccc(C)c2)c1=O | -7.99%
41 | CCOc1cc(CNc2ccc(Br)cc2)cc(Br)c1OCC(=O)NC(C)(C)C | -3.44%
42 | Cc1nc2ccccc2c2oc(C(=O)N3CCN(c4ccc([N+](=O)[O-])cc4)CC3)cc12 | 26.2%
43 | CC(=O)c1ccc(N2CCN(C(=O)c3cc4c(C)nc5ccccc5c4o3)CC2)cc1 | 4.42%
44 | O=C(CCS(=O)(=O)c1ccc(Cl)cc1)N1CCN(c2ccccc2F)CC1 | -3.9%
45 | COc1ccc(OC)c(CN2CCN(C(=O)CCNC(=O)c3ccc(Br)cc3)CC2)c1 | -2.93%
46 | COc1ccc(OC)c(CN2CCN(C(=O)CNC(=O)c3cc(C)cc(C)c3)CC2)c1 | 1.7%
47 | CCc1cc(C(=O)NN2C(=O)NC3(CCCCC3)C2=O)sc1C | -5.54%
48 | Cc1ccc(NC(=O)c2sc(Cl)nc2-c2ccccc2)cc1 | 1.87%

Row | SMILES | inhibition
49 | O=C(NC1CCCCCC1)c1cc(S(=O)(=O)N2CCOCC2)ccc1N1CCCCC1 | -7.36%
50 | CCCCCCCNC(=O)C1(CC2CC(c3ccccc3)=NO2)CCNCC1 (stereo not drawn) | -6.2%
51 | CCCCCCCNC(=O)C1(CC2CC(c3cccc(Br)c3)=NO2)CCN(C(=O)Cc2ccc(F)cc2)CC1 (stereo not drawn) | 1.04%
52 | Cc1ccc(-n2c(SCC(=O)NCCN3C(=O)CSC3=O)nnc2-c2ccccc2)cc1 | -2.1%
53 | O=C(Nc1ccc(-c2csc(Nc3cccc(C(F)(F)F)c3)n2)cc1)c1ccccc1 | 50.9%
54 | O=C(Nc1ccc(-c2csc(Nc3ccccc3)n2)cc1)c1cccc(C(F)(F)F)c1 | 1.22%
55 | Cc1ccc(C(=O)N/N=C2\CCCc3ccccc32)c(C)c1 | -7.5%
56 | O=C(N/N=C1\CCCc2ccccc21)c1ccccc1Cl | 5.05%
57 | CCOc1ccc(CN(C)C(=O)c2cccnc2OCC)cc1OC | -1.02%
58 | CCOc1ccc(C(C)NC(=O)Nc2ccc(F)cc2F)cc1 (stereo not drawn) | 6.1%
59 | Cn1c(/C=N/c2nc3ccccc3[nH]2)nc2ccccc21 | 43.9%
60 | C(=N\Nc1nc2ccccc2[nH]1)/c1ccccc1 | 33.3%
61 | CCOc1ccc(OCCNC(=O)C(NC(=O)c2c(F)cccc2F)C(C)C)cc1 (stereo not drawn) | -12.3%
62 | COc1ccc(Nc2nnc(SC(C)C(=O)NC3CC3)s2)cc1 (stereo not drawn) | -1.49%
63 | Cc1c(NC(=S)N/N=C/c2cccc(O)c2)c(=O)n(-c2ccccc2)n1C | -10.1%
64 | N=c1c2c(-c3ccccc3)c(-c3ccccc3)n(Cc3ccco3)c2ncn1CCO | 52.9%
65 | N=c1c2c(-c3ccccc3)c(-c3ccccc3)n(Cc3ccco3)c2ncn1CCCO | 16.4%
66 | O=C(Oc1ccccc1C(=S)N1CCOCC1)c1ccc([N+](=O)[O-])cc1[N+](=O)[O-] | 38.5%
67 | O=C(C1=C(O)C(=O)N(CCOCCO)C1c1cccc([N+](=O)[O-])c1)c1cccs1 (stereo not drawn) | -3.54%
68 | Cc1ccc(-c2cc(C(=O)N3CC(C)OC(C)C3)c3ccccc3n2)o1 (stereo not drawn) | -3.5%
69 | COc1ccc2nc(NC(=O)C3CSC4(C)CCC(=O)N34)sc2c1 (stereo not drawn) | 8.66%
70 | COc1ccc(C(CNC(=O)c2cccc(NS(=O)(=O)c3ccccc3)c2)N(C)C)cc1 (stereo not drawn) | -11.7%
71 | CCCCCCOC(=O)C(C#N)c1nc2ccccc2nc1N1CCCCC1 (stereo not drawn) | 6.23%
72 | CCCCCCOC(=O)C(C#N)c1nc2ccccc2nc1N1CCOCC1 (stereo not drawn) | 5.48%

Row | SMILES | inhibition
73 | CCOC(=O)CC(=O)CSc1nccc(-c2cccnc2)n1 | 2.54%
74 | COc1cc(OC)cc(C(=O)NCc2ccc3c(c2)cc(C)n3C)c1 | 55.2%
75 | O=S(=O)(NC1CCCCC1N1CCN(c2ccc(F)cc2)CC1)c1ccccc1 (stereo not drawn) | 11.3%
76 | COc1ccc(-c2ccc(C)cc2)cc1[C@H]1[C@@H]2C=CCC[C@@]2(C)C(=O)N1Cc1ccccc1 | 2.77%
77 | COc1ccc(-c2ccc(N(C)C)cc2)cc1[C@H]1[C@@H]2C=CCC[C@@]2(C)C(=O)N1Cc1ccccc1 | -2.81%
78 | CC(Sc1ccc(S(=O)(=O)N2CCOCC2)cc1[N+](=O)[O-])C(=O)O (stereo not drawn) | 1.21%
79 | O=C(/C=C/c1ccccc1)N1CCC(N2CCC(C(=O)N3CCOCC3)CC2)CC1 | -6.29%
80 | CCSc1cc(N2CCOCC2)nc(-c2ccccc2)n1 | 8.27%
81 | Cc1cc(C)n(-c2ccccc2[N+](=O)[O-])n1 | -3.52%
82 | O=[N+]([O-])c1ccccc1/C=N/Nc1nc(N2CCCC2)nc(N2CCCC2)n1 | 2.55%
83 | O=C(/C(=C/c1ccc(Cl)cc1)c1nc2ccccc2[nH]1)c1ccccc1 | 0.75%
84 | O=C(/C(=C\c1ccccc1)c1nc2ccccc2[nH]1)c1ccc(Cl)cc1 | 12.1%
85 | Nc1nsnc1C(=O)NCCO | -5.83%
86 | O=C1CS/C(=N/N=C/c2c[nH]c3ccccc23)N1 | 2.46%
87 | O=C(CSc1n[nH]c(-c2ccccc2)n1)N1CCOCC1 | -3.77%
88 | O=C(CN1CCCC1)NN=C(c1ccccc1)c1ccccc1 | -2.73%
89 | CCN(CC)CC(=O)NN=C(c1ccccc1)c1ccccc1 | -1.34%
90 | NC(=S)N=Nc1c(O)[nH]c2c(Br)cc(Br)cc12 | -0.35%
91 | COc1ccc(C(=O)NCC(=O)NCC(=O)OCC(=O)c2ccc(Br)cc2)cc1 | 7.79%
92 | Cc1csc(NC(=O)COCC(=O)O)c1-c1nc2ccccc2s1 | -5.81%
93 | Cc1csc(NC(=O)CSCC(=O)O)c1-c1nc2ccccc2s1 | -1.68%
